# Test results taken from PubChem BioAssay (NCI).
# Compounds without any hit were thinned out: in the full panel of roughly 83,000, 20% have a hit.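 How to read the values: 0–100, growth inhibition (40 = 60% inhibited); 0, no net growth; -100 to 0, cell death (-40 = 40% of starting cells died; -100 = all dead).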 Activity calls are given as the source filed them. How the source made its calls: active means growth percent below 10; inactive means the rest.
# Legend:
# Assay in all cases: NCI-60 one-dose screen, 48 h (100 = growth as untreated, 0 = no growth, -100 = all killed)
# [1] = system: NCI-H226 lung; details: 10 µM unless noted
# [2] = system: HOP-92 NSCLC; details: 10 µM unless noted
# [3] = system: NCI-H522 lung; details: 10 µM unless noted
# [4] = system: A549/ATCC NSCLC; details: 10 µM unless noted
# [5] = system: HT29 colon; details: 10 µM unless noted
# [6] = system: SNB-19 CNS; details: 10 µM unless noted
# [7] = system: PC-3 prostate; details: 10 µM unless noted
# [8] = system: EKVX NSCLC; details: 10 µM unless noted
# [9] = system: TK-10 renal; details: 10 µM unless noted
# [10] = system: CAKI-1 renal; details: 10 µM unless noted
# [11] = system: CCRF-CEM leukemia; details: 10 µM unless noted
# [12] = system: OVCAR-8 ovarian; details: 10 µM unless noted
# [13] = system: OVCAR-4 ovarian; details: 10 µM unless noted
# [14] = system: SK-OV-3 ovarian; details: 10 µM unless noted
# [15] = system: HS 578T breast; details: 10 µM unless noted
# [16] = system: NCI-H322M lung; details: 10 µM unless noted
# [17] = system: HOP-62 NSCLC; details: 10 µM unless noted
# [18] = system: A498 renal; details: 10 µM unless noted
# [19] = system: COLO 205 colon; details: 10 µM
Structure (SMILES),growth [1],growth [2],growth [3],growth [4],growth [5],growth [6],growth [7],growth [8],growth [9],growth [10],growth [11],growth [12],growth [13],growth [14],growth [15],growth [16],growth [17],growth [18],growth [19]
CC1([N+](=O)[O-])COP(=O)(Nc2ccc(F)cc2)OC1 (configuration not stated),101% (inactive),118% (inactive),89.4% (inactive),98.5% (inactive),96.5% (inactive),107% (inactive),95.5% (inactive),115% (inactive),95.1% (inactive),107% (inactive),96.3% (inactive),101% (inactive),113% (inactive),101% (inactive),103% (inactive),–,–,–,–
COc1c(O)c2c3c(c1OC)-c1ccccc1CC3N(C)CC2 (configuration not stated),–,110% (inactive),88.6% (inactive),103% (inactive),110% (inactive),102% (inactive),100% (inactive),115% (inactive),102% (inactive),–,98.7% (inactive),110% (inactive),120% (inactive),94.2% (inactive),–,96.1% (inactive),104% (inactive),116% (inactive),–
CCC(C)(C)O,102% (inactive),95.3% (inactive),–,108% (inactive),109% (inactive),–,100% (inactive),98% (inactive),107% (inactive),93.6% (inactive),6.63% (active),108% (inactive),–,118% (inactive),–,–,–,83.1% (inactive),110% (inactive)
O=C(N/N=C/c1ccc([N+](=O)[O-])o1)c1cc([N+](=O)[O-])cc([N+](=O)[O-])c1O,97.9% (inactive),117% (inactive),–,102% (inactive),97.4% (inactive),100% (inactive),85.9% (inactive),108% (inactive),121% (inactive),88.5% (inactive),98.3% (inactive),89.8% (inactive),106% (inactive),101% (inactive),104% (inactive),–,–,–,107% (inactive)
N#CC(C#N)=Cc1ccc2ccccc2c1,106% (inactive),95.1% (inactive),96.7% (inactive),107% (inactive),113% (inactive),106% (inactive),95.7% (inactive),121% (inactive),111% (inactive),101% (inactive),93.3% (inactive),105% (inactive),110% (inactive),104% (inactive),–,–,113% (inactive),–,110% (inactive)
CCCCn1cc(C(=O)/C(C#N)=C/c2cc3ccccc3nc2Cl)c2cc(OC)ccc21,–,–,99.6% (inactive),102% (inactive),–,90.3% (inactive),87.7% (inactive),93.9% (inactive),101% (inactive),75% (inactive),33.4% (inactive),75.1% (inactive),95.5% (inactive),94.5% (inactive),88.6% (inactive),98% (inactive),86.1% (inactive),94.8% (inactive),104% (inactive)
Cc1nnc([S-])s1.[Au+].c1ccc([PH+](c2ccccc2)c2ccccc2)cc1,–,-76.6% (active),-75.3% (active),74.6% (inactive),–,19.2% (inactive),15.4% (inactive),56.4% (inactive),–,-26.8% (active),0.579% (active),15.9% (inactive),36.2% (inactive),–,30.8% (inactive),84.2% (inactive),28.2% (inactive),25.1% (inactive),-31.7% (active)
CC[C@@H](C)/C=C(C)/C=C/C(=O)c1c(O)c(-c2ccc(O)cc2)cn(O)c1=O,–,–,21.9% (inactive),3.85% (active),–,13.6% (inactive),37.7% (inactive),-0.798% (active),11.6% (inactive),-54.9% (active),9.47% (active),–,–,17.8% (inactive),48% (inactive),22.5% (inactive),9.35% (active),39.3% (inactive),85.2% (inactive)
COc1cc(C2CC(=O)Nc3nc(N)[se]c32)cc(OC)c1OC (configuration not stated),103% (inactive),–,107% (inactive),45.7% (inactive),89.5% (inactive),52.1% (inactive),71.2% (inactive),90% (inactive),–,113% (inactive),96% (inactive),58.8% (inactive),105% (inactive),101% (inactive),81.9% (inactive),–,70.9% (inactive),82.8% (inactive),107% (inactive)
CC(=O)[O][Hg][CH2]C1(C)COC(C)([CH2][Hg][O]C(C)=O)CO1 (configuration not stated),86.7% (inactive),–,-58.9% (active),–,-25.6% (active),71.1% (inactive),–,57.9% (inactive),–,–,-65.3% (active),50.7% (inactive),123% (inactive),103% (inactive),84.3% (inactive),–,120% (inactive),75.8% (inactive),–
